“And” between values parts separate entries of the source, which are not always exact repeats. Identical values can stand only once. Records with an inconclusive call do not appear. The source made the active and inactive calls. Unless noted, calls come from the whole dose curve; as a rule, active = well fitted curve in the direction sought with a large enough effect; inconclusive = small, poorly fitted or top-dose-only effect, or another doubt; inactive = no such curve, though single readings can be large; an effect the other way counts as inactive or inconclusive.
What was measured:
[1] = Cell Viability - Jurkat (AID 426;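 active = dose-dependent loss of cell ATP signal giving a full or clear fitted curve, ranked by lower potency value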;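 note: potency is the fitted concentration of half-maximal effect; cells exposed to compound for 40 hours at 37 °C before ATP read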); details: qHTS
Summary of the method: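 Cytotoxicity was scored as loss of cellular ATP, measured by luciferase-based luminescence, in Jurkat clone E6-1 cells after 40 h compound treatment; tamoxifen and doxorubicin served as positive controls.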

[2] = Cell Viability - Hek293 (AID 427;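 active = compounds whose dose-response curve shows a full or clear partial loss of cell viability, called from curve shape rather than a numeric limit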;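 note: potency is the fitted concentration of half-maximal effect; cells exposed to compound for 40 hours at 37 °C before reading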); details: qHTS
Summary of the method: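 qHTS, human embryonic kidney (adenovirus-transformed) cells; 40 hr cpd, 37 °C; CellTiter-Glo ATP luminescence. Norm: DMSO = 0, 100 uM tamoxifen = 100% inhibition. Hill-fit AC50.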

[3] = Cellular Toxicity (caspase-3) H-4-II-E (AID 663); details: H-4-II-E rat hepatoma, scaled: DMSO 0%, 100 µM tamoxifen 100%; series mostly up to 92.2 µM;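 note: cells exposed to compound for 16 hr before readout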
Summary of the method: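 Caspase 3/7 activation measured in H-4-II-E cells in complete culture medium after 16 hr treatment at 37 °C, using luciferase-coupled substrate readout; AC50 values come from Hill-equation fits of normalized concentration-response data.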

[4] = Cellular Toxicity (caspase-3) N2a (AID 665); details: N2a cells, luminescence, normalized: DMSO 0%, 10 µM staurosporine 100%; at 92.2 µM (top of the series);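 note: compound exposure lasted 16 h at 37 °C before readout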
Summary of the method: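 Concentration-response qHTS: compound-induced caspase-3/7 luminescence in N2a cells (16 h, 37 °C), relative to DMSO and 10 uM staurosporine controls; AC50 obtained using the standard Hill equation.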

[5] = MultiTox-Fluor Cytotoxicity Assay - LYMP1-001 - Dead Cells (AID 946); details: LYMP1-001 lymphoblastoid cells, dead-cell protease fluorescence; series mostly up to 92.2 µM
Summary of the method: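 Seed 2500 LYMP1-001 cells/well, incubate 5 hr at 37 C; add compound, 16 hr at 37 C; add MultiTox-Fluor reagent, 60 min RT; read dead-cell fluorescence Ex/Em=485/520. Normalize to DMSO and 15 uM tetraoctylammonium bromide.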

[6] = Cell Viability - LYMP1-002 - Assay at 16 hr (AID 948); details: LYMP1-002 lymphoblastoid cell viability; series mostly up to 92.2 µM;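 note: 0% = DMSO alone and full effect = 92 µM tetraoctylammonium bromide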
Summary of the method: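 Human lymphoblastoid cells (LYMP1-002), 2500/well, were preincubated 5 hr at 37 C, then exposed to compounds for 16 hr at 37 C in complete medium. Cellular ATP was read by CellTiter-Glo luminescence after 30 min at room temperature; AC50 from Hill fits.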

[7] = MultiTox-Fluor Cytotoxicity Assay - LYMP1-003 - Dead Cells (AID 961); details: LYMP1-003 lymphoblastoid cells, dead-cell protease fluorescence; series mostly up to 92.2 µM; note: nearly all actives have a fitted effect of over 70% in size
Summary of the method: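 LYMP1-003 lymphoblastoid, 2500 cells/well, 5 hr settle then 16 hr cpd at 37 C; MultiTox-Fluor reagent 60 min RT; Ex/Em 485/520 dead-cell signal; norm. DMSO = 0%, 15 uM tetraoctylammonium bromide = 100%; Hill AC50.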

[8] = Cell Viability - LYMP1-003 - Assay at 24 hr (AID 963); details: LYMP1-003 lymphoblastoid cell viability; series mostly up to 92.2 µM;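 note: plate controls were DMSO only for no effect and tetraoctylammonium bromide positive control for full effect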
Summary of the method: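 The lymphoblastoid line was treated with titrated compounds for 24 hours, and viable cell number estimated from luciferase-based ATP luminescence.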

[9] = Cell Viability - LYMP2-011 (AID 969); details: LYMP2-011 lymphoblastoid cells viability; series mostly up to 92.2 µM;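 note: 0% = DMSO only and full inhibition = 92 µM tetraoctylammonium bromide; nearly all actives have a fitted effect of over 60% in size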
Summary of the method: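 Cells seeded at 2500 per well rest 5 hr before compound addition, then incubate 24 hr at 37 C. CellTiter-Glo reagent is added for 30 min at room temperature before luminescence detection.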

[10] = Cell Viability - LYMP2-013 (AID 970); details: LYMP2-013 lymphoblastoid cells viability; series mostly up to 92.2 µM;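 note: 0% = DMSO only and full inhibition = tetraoctylammonium bromide control; nearly all actives have a fitted effect of over 55% in size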
Summary of the method: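 In complete culture medium, human lymphoblastoid cells were dosed for 24 hr at 37 C, with tetraoctylammonium bromide (6.4pM to 92 uM) as positive control. Viability reflects luciferase-based ATP signal; AC50 derived from concentration-response curves.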

[11] = Cell Viability - LYMP2-023 (AID 975); details: LYMP2-023 lymphoblastoid cell viability; series mostly up to 92.2 µM;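 note: cellular ATP measured by luciferase luminescence as viability proxy; plate controls were DMSO only for no effect and 92 µM tetraoctylammonium bromide control for full effect; nearly all actives have a fitted effect of over 55% in size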
Summary of the method: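 In this qHTS, ATP-based luciferase luminescence (CellTiter-Glo) is quantified in human lymphoblastoid cells after 24 hr compound treatment at 37 C; tetraoctylammonium bromide serves as positive control. Concentration-response curves are Hill-fitted to give AC50.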

[12] = Cell Viability - LYMP2-025 (AID 976); details: LYMP2-025 lymphoblastoid cell viability; series mostly up to 92.2 µM;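 note: plate controls were DMSO only for no effect and tetraoctylammonium bromide control for full effect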
Summary of the method: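 Luminescent ATP readout after 24 hr treatment of a human lymphoblastoid line (LYMP2-025, 2500 cells/well, 37 C). Reagent developed 30 min at room temperature; AC50 fitted with the Hill equation.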

[13] = Cell Viability - LYMP2-006 (AID 978); details: LYMP2-006 lymphoblastoid cell viability, qHTS; series mostly up to 92.2 µM; note: % is set by controls: 0 for no effect and ±100 for the full control effect; nearly all actives have a fitted effect of over 60% in size
Summary of the method: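 Human lymphoblastoid cells, 2500 per well, were preincubated 5 hr at 37 C, then exposed to compounds for 24 hr at 37 C in complete medium. Viability was read as intracellular ATP by CellTiter-Glo luminescence; AC50 from Hill-equation fits of qHTS concentration-response data.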

[14] = Cell Viability - LYMP2-008 (AID 980); details: LYMP2-008 lymphoblastoid cell viability, qHTS; series mostly up to 92.2 µM; note: % is set by controls: 0 for no effect and ±100 for the full control effect; nearly all actives have a fitted effect of over 60% in size
Summary of the method: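 Measured: ATP-dependent luminescence, proportional to viable cell number, in human lymphoblastoid cells treated 24 hr with compound in complete culture medium. Values are AC50s from Hill-equation modelling of qHTS titrations.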

[15] = Cell Viability - LYMP2-018 (AID 985); details: LYMP2-018 lymphoblastoid cells, viability (qHTS); series mostly up to 92.2 µM;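 note: plate controls were DMSO only for no effect and tetraoctylammonium bromide at 92 µM for full effect; nearly all actives have a fitted effect of over 50% in size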
Summary of the method: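 In this qHTS viability assay, cells are treated for 24 hr and cellular ATP is quantified by luciferase-based luminescence, with tetraoctylammonium bromide as positive control.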

[16] = Cell Viability - LYMP2-026 (AID 989); details: LYMP2-026 lymphoblastoid cell viability, qHTS; series mostly up to 92.2 µM; note: % is set by controls: 0 for no effect and ±100 for the full control effect; nearly all actives have a fitted effect of over 50% in size
Summary of the method: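 Acute toxicity screen in complete culture medium, with 24 hr compound exposure at 37 C. Viability read as cellular ATP via luciferase reaction, with tetraoctylammonium bromide (6.4pM to 92 uM) as positive control.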

[17] = Cell Viability - LYMP1-002 - Assay at 24 hr (AID 993); details: LYMP1-002 lymphoblastoid cells viability; series mostly up to 92.2 µM; note: % is set by controls: 0 for no effect and ±100 for the full control effect
Summary of the method: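 Viability was judged from intracellular ATP using a luciferase read-out, following a 24-hour compound incubation at 37 C of lymphoblastoid cells seeded at 2500 per well. Concentration-response data were fitted to the Hill equation for AC50.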

[18] = qHTS assay for small molecule agonists of the antioxidant response element (ARE) signaling pathway measured by Nrf2-dependant transcriptional activity - cell viability counter screen (AID 720653; active = well fitted curve in the direction sought with a large enough effect in the repeat runs; an effect the other way counts as inactive or inconclusive; note: % is set by controls: 0 for no effect and ±100 for the full control effect); details: ARE-bla HepG2 viability, CellTiter-Glo ATP luminescence, 16 h; stronger effect = lower value
Summary of the method: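 ARE-bla HepG2 cells (2,000/well) rested 5 hrs at 37C/5% CO2, then exposed to compounds in DMSO for 16 hrs. Viability was read in the same wells as intracellular ATP by luminescence, 30 min at room temperature after reagent addition.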

[19] = qHTS assay for cell viability of HEK293 cells (AID 743288); details: ATP luminescence (CellTiter-Glo), 18 h; max response: stronger effect = lower value; note: % is set by controls: 0 for no effect and ±100 for the full control effect; nearly all actives have a fitted effect of over 50% in size
Summary of the method: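 After 18 h compound exposure at 37 C, parental HEK293 cells (2,000/well) are lysed with CellTiter-Glo and luminescence is read following 30 min at room temperature.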

[20] = qHTS assay for cell viability of the p53RE-bla HCT-116 cell line (AID 743292); details: p53RE-bla HCT-116 viability, ATP luminescence, 16 h; series mostly up to 95 µM; note: % is set by controls: 0 for no effect and ±100 for the full control effect; nearly all actives have a fitted effect of over 55% in size
Summary of the method: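 HCT-116 p53RE-bla cells seeded 4,000/well; 5 h at 37 C; compound (DMSO) added; 16 h at 37 C; CellTiter-Glo added, 30 min RT; luminescence read.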

O=C(Cl)C(Cl)(Cl)Cl
inactive: Potency [1] > 92 µM | Potency [2] > 92 µM | outcome [3] | caspase-3 activation [4] 0.525% | Potency [5] | Potency [6] | Potency [7] | Potency [8] | Potency [9] | Potency [10] | Potency [11] | Potency [12] | Potency [13] | Potency [14] | Potency [15] | Potency [16] | Potency [17] | max response [18] -1.42% | max response [19] -17% | Potency [20]

C=C(Cl)Cl
inactive: Potency [1] > 92 µM | Potency [2] > 92 µM | outcome [3] | caspase-3 activation [4] 1.75% | Potency [5] | Potency [6] | Potency [7] | Potency [8] | Potency [9] | Potency [10] | Potency [11] | Potency [12] | Potency [13] | Potency [14] | Potency [15] | Potency [16] | Potency [17] | max response [18] -2.66% | max response [19] -0.763% | Potency [20]

Clc1ccc2ccccc2c1
inactive: Potency [1] > 92 µM | Potency [2] > 92 µM | outcome [3] | caspase-3 activation [4] 4.04% | Potency [5] | Potency [6] | Potency [7] | Potency [8] | Potency [9] | Potency [10] | Potency [11] | Potency [12] | Potency [13] | Potency [14] | Potency [15] | Potency [16] | Potency [17] | max response [18] 4.36% | max response [19] 3.91% | Potency [20]

C=CC(=C)C
inactive: Potency [1] > 92 µM | Potency [2] > 92 µM | outcome [3] | caspase-3 activation [4] -1.13% | Potency [5] | Potency [6] | Potency [7] | Potency [8] | Potency [9] | Potency [10] | Potency [11] | Potency [12] | Potency [13] | Potency [14] | Potency [15] | Potency [16] | Potency [17] | max response [18] -2.67% | max response [19] 2.66% | Potency [20]

CC(O)CCl (stereo not given)
inactive: Potency [1] > 92 µM | Potency [2] > 92 µM | outcome [3] | caspase-3 activation [4] 3.17% | Potency [5] | Potency [6] | Potency [7] | Potency [8] | Potency [9] | Potency [10] | Potency [11] | Potency [12] | Potency [13] | Potency [14] | Potency [15] | Potency [16] | Potency [17] | max response [18] -0.544% and -11.8% | max response [19] 2.39% and -2.48% | Potency [20]

CCOc1ccc(N)cc1
inactive: Potency [1] > 92 µM | Potency [2] > 92 µM | outcome [3] | caspase-3 activation [4] 6.79% | Potency [5] | Potency [6] | Potency [7] | Potency [8] | Potency [9] | Potency [10] | Potency [11] | Potency [12] | Potency [13] | Potency [14] | Potency [15] | Potency [16] | Potency [17] | max response [18] 1.12% | max response [19] 7.24% | Potency [20]

CCCCCCCC(=O)Cl
inactive: Potency [1] > 92 µM | Potency [2] > 92 µM | outcome [3] | caspase-3 activation [4] -0.621% | Potency [5] | Potency [6] | Potency [7] | Potency [8] | Potency [9] | Potency [10] | Potency [11] | Potency [12] | Potency [13] | Potency [14] | Potency [15] | Potency [16] | Potency [17] | max response [18] 7.34% | max response [19] -11% | Potency [20]

O=C=NC1CCCCC1
inactive: Potency [1] > 92 µM | Potency [2] > 92 µM | outcome [3] | caspase-3 activation [4] 0.146% and -1.42% | Potency [5] | Potency [6] | Potency [7] | Potency [8] | Potency [9] | Potency [10] | Potency [11] | Potency [12] | Potency [13] | Potency [14] | Potency [15] | Potency [16] | Potency [17] | max response [18] 3.13% and -2.08% | max response [19] -2.8% and 0.863% | Potency [20]

CC(C)(c1ccccc1)c1ccc(O)cc1
inactive: Potency [1] > 92 µM | Potency [2] > 92 µM | outcome [3] | caspase-3 activation [4] 1.43% | Potency [5] | Potency [6] | Potency [7] | Potency [8] | Potency [9] | Potency [10] | Potency [11] | Potency [12] | Potency [13] | Potency [14] | Potency [15] | Potency [16] | Potency [17] | max response [18] 9.52% and -12.4% | max response [19] -13.3% and 1.83% | Potency [20]

OCC1CO1 (stereo not given)
inactive: Potency [1] > 92 µM | Potency [2] > 92 µM | outcome [3] | caspase-3 activation [4] -2.46% | Potency [5] | Potency [6] | Potency [7] | Potency [8] | Potency [9] | Potency [10] | Potency [11] | Potency [12] | Potency [13] | Potency [14] | Potency [15] | Potency [16] | Potency [17] | max response [18] -5.57% and 1.53% | max response [19] -3.99% and -2.83% | Potency [20]

From PubChem BioAssay (NCATS)
